From PubChem BioAssay come the findings set out here.

Assay [1] can be described thus: Her2 expression decrease, cell viability multiplex – SKBR3 breast tumor cells, AlphaScreen, ATP viability, primary screen (AID 461;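 active = Her2 level under about 52% in both replicate screens, with viability over 70% of control, limit read from the data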;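 for Her2 level: lower value means less Her2 protein in the cells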;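 for viability: percent of carrier control wells set as 100% viability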). The note with it: SKBR3 Her2 protein level, 18-24 h, measured here: SKBR3 viability, ATP luminescence, at 10 µM. A general note: Alpha assays give light when donor and acceptor beads are brought close together.
Assay [2] addresses Receptor tyrosine-protein kinase erbB-2 (Homo sapiens) (UniProt P04626). The assay is described as above. The note with it: 18-24 h, at 10 µM, stronger effect = lower value.
The nature of assay [3]: reduced viability of SK-BR-3 breast cancer cells – cell-based, 24 h, human, pilot screen (AID 572;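 active = viability at or below 10% of carrier control in both of two separate runs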;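 note: compound exposure lasted between 18 and 24 h rather than exactly 24 h; 100% = carrier-treated control wells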). As to conditions: SK-BR-3 viability, CellTiter-Glo luminescence, at 10 µM, stronger effect = lower value.
Assay [4] is described as follows: HUVEC growth inhibition – cell-based, human, primary screen (AID 575).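 Note: 100% = median of untreated cell wells with 0.1% DMSO on each plate.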 As to conditions: HUVEC proliferation, CellTiter-Glo luminescence, 72 h; at 10 µM; stronger effect = lower value. (Cellular ATP, detected with luciferase, serves as a proxy for viable cell number.)
The nature of assay [5]: H69AR cell proliferation blockers – human, duplicate replicates, primary screen (AID 580;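 active = viability at or under a set limit in both replicates, limit being median viability minus 3 SD, cut at about 48% in these data, passing the limit was not always enough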;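 note: 100% = mean luminescence of untreated wells and 0% = no signal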). As to conditions: H69AR lung tumor cells viability, ATP luminescence, 72 h; at 10 µM; stronger effect = lower value.
Assay [6] can be described thus: MRP1 drug-resistance reversers in H69AR cells – cell-based, doxorubicin co-treatment, pilot screen (AID 601;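 active = viability loss from added drug above about 55%, and viability with drug at most 40%, in both replicates, limit read from the data, passing the limit was not always enough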). The note with it: CellTiter-Glo, 72 h, at 10 µM; for differential viability (reversal): stronger effect = higher value.
Assay [7] in a line: yeast transport mutant growth inhibition pilot in 384-well plates, post-Golgi transport modulator project (AID 636; in the data active = inhibition above about 31%). As to conditions: absorbance 615 nm, about 18 h, stronger effect = higher value.
A short description of assay [8]: growth suppression of yeast trafficking mutant, preliminary HTS, modulators of trafficking downstream of Golgi apparatus project, 1536-format plate, OD 615 nm (AID 637; in the data active = inhibition above about 30%). The note with it: yeast transport mutant growth, absorbance 615 nm, 18 h; stronger effect = higher value.
A short description of assay [9]: S. cerevisiae growth inhibition in permissive medium (OD615), pilot counter-assay for S. cerevisiae lifespan shortening project, permissive growth control (AID 705;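 active = growth inhibition above 25% in both replicates, a cutoff set 3 SD above the mean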). As to conditions: OD615, 24 h, at 10 µM, stronger effect = higher value.
A short description of assay [10]: S. cerevisiae growth inhibition in restrictive medium, OD615, pilot screen, restrictive growth control, yeast lifespan reduction project (AID 706;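 active = growth inhibition above a set limit, 3 SD over mean compound inhibition, in both replicates, cut at about 43% in these data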;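 note: modified DeaD lifespan yeast strain shifted to restrictive glucose medium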). As to conditions: OD615, 48 h, at 10 µM, stronger effect = higher value.
Assay [11] can be described thus: doxorubicin toxicity protection in MRP-1 cells – H69AR cells, CellTiter-Glo, duplicate, MRP-1 activator project, pilot screen (AID 807;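 active = viability increase at or above a cutoff of the median across tested compounds plus 3 SD, cut at about 8.5% in these data, passing the limit was not always enough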;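 note: compound pretreatment 18-22 h then 72 h combined with doxorubicin; 0% = doxorubicin alone and 100% = vehicle without doxorubicin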). The note with it: H69AR viability with doxorubicin, CellTiter-Glo luminescence; at 10 µM; stronger effect = higher value.
Assay [12] can be described thus: viability of HCT116 without oncogenic beta-catenin – human colon tumor cells, pilot screen (AID 823;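 active = cell viability at or below a set limit in both duplicate runs, the limit being the all-compound median minus 4 SD, cut at about 23% in these data, passing the limit was not always enough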;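 note: 0% = wells killed by 20 µM Hyamine and 100% = untreated DMSO cell wells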). The note with it: HCT116 beta-catenin knockout viability, CellTiter-Glo, 60 h; at 10 µM; stronger effect = lower value.
The nature of assay [13]: viability of PTEN-null HCT116 cells – cell-based, HCT116 clonal line, CellTiter-Glo, pilot screen (AID 824;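 active = viability at or below 27.92% in each of two runs, the all-compound median minus 4 SD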;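 note: 0% = 20 µM Hyamine control and 100% = vehicle cell control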). The note with it: HCT116 PTEN-deleted viability, 60 h, at 10 µM, stronger effect = lower value.
Assay [14] is described as follows: RAM pathway blockade in budding yeast – dse1pr::URA3 reporter, 5-FOA selection, pilot screen (AID 869;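 active = inhibition over a set limit, the all-compound mean plus 3 SD, in both replicate runs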;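 note: 0% = DMSO wells with no growth and 100% = 10 µM 1-NA-PP1 with full growth; RAM network block rescues cells from 5-FOA so hits raise OD615 growth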). The note with it: S. cerevisiae dse1pr::URA3 5-FOA growth, OD615, 2 d; at 10 µM; stronger effect = higher value; strain carries analog-sensitive mutant Cbk1 kinase.
Setting [15] is: H69AR cells + 2 uM doxorubicin, measured here: viability with 2 uM doxorubicin, stronger effect = lower value.
[16] abbreviates: H69AR cells, compound alone cytotoxicity.

Results filed as inconclusive are left out. The source made the active and inactive calls.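 Rule for the calls, unless noted: active = viability at or below 30% in both replicate assays; inconclusive = viability at or below 30% in just one of the two assays; inactive = the rest.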

Sequence of Receptor tyrosine-protein kinase erbB-2 (Homo sapiens) (P04626 whole entry, looked up): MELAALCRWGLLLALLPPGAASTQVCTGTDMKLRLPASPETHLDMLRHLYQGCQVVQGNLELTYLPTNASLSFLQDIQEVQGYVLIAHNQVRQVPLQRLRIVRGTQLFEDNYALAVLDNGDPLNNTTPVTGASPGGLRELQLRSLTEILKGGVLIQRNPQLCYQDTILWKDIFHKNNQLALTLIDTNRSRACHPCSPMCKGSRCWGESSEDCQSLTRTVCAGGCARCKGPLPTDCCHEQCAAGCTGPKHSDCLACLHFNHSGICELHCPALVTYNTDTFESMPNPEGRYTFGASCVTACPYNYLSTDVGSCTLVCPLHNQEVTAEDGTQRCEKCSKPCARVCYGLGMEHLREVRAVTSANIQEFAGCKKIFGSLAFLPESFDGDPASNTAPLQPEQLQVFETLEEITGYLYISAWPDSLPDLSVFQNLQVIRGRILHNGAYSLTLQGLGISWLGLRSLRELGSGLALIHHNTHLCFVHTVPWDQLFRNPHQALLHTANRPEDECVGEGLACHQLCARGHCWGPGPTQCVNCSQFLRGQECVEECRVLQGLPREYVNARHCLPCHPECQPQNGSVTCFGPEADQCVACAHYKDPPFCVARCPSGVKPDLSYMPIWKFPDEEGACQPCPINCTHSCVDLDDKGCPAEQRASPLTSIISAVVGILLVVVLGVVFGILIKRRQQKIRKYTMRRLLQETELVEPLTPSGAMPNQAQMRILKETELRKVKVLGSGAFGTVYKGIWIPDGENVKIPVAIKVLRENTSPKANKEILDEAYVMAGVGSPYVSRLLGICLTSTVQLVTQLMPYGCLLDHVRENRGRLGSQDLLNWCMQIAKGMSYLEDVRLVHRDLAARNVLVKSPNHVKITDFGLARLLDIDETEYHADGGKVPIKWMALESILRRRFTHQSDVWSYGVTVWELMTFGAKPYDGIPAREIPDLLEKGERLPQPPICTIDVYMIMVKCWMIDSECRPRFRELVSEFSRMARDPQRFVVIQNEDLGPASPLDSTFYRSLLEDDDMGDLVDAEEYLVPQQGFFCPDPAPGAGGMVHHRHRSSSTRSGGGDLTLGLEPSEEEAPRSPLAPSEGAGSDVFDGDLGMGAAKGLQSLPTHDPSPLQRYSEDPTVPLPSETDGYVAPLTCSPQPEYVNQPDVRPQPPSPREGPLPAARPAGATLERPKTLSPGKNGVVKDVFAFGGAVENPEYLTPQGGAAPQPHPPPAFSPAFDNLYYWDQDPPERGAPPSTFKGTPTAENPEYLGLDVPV

With `CC(C)(C)c1ccc(-c2nnc(SCCC#N)n2C2CCCC2)cc1`, the viability (as a rule, a read-out of living cells in per cent, often relative to untreated cells) in [1] is 73.5%; in assay [3], 73.5% (inactive); in assay [4], 65.7% (inactive); in assay [5], 78.8% (inactive); in [6] (setting [15]), 60.5%; in assay [6] (setting [16]), 78.8%. Moreover, the Her2 level in assay [2] was 98.5% (inactive). For the same molecule, the differential viability (reversal) in assay [6] (H69AR cells + 2 uM doxorubicin) is 18.4% (inactive). For the same molecule, the figures for the inhibition in assay [7] and in [8] were -4.32% (inactive) and -4.1% (inactive), respectively.

Take `CCCCc1nc2n[nH]c(N)c2c2c1CCCC2`: the viability was 138% in assay [1]; 138% (inactive) in assay [3]; 59.9% (inactive) in assay [4]; 92.3% (inactive) in [5]; 85.6% in [6] (setting [15]); 92.3% in assay [6] (setting [16]). Besides, the Her2 level in [2] is 96% (inactive). Also, the differential viability (reversal) in [6] (H69AR cells + 2 uM doxorubicin) was 6.68% (inactive). Also, the results for the inhibition in assay [7] and in assay [8] were -5.47% (inactive) and -0.82% (inactive), respectively.

Consider `O=C(NCC1CCCO1)c1ccc(N2CCCCC2)nc1` (configuration not stated), for which the viability in assay [1] was 91.5%; in [3] it was 91.5% (inactive); in assay [4], 113% (inactive); in assay [5], 90.1% (inactive); in assay [6] (setting [15]) it was 85.6%; in assay [6] (setting [16]) it was 90.1%. The Her2 level in assay [2] was 109% (inactive). The differential viability (reversal) in [6] (H69AR cells + 2 uM doxorubicin) is 4.52% (inactive). For the same molecule, the values for the inhibition in assay [7] and in [8] were 0.26% (inactive) and -2.83% (inactive), respectively.

Turning to `COc1ccc(CC(=O)Nc2ccc(OC)c(NC(=O)c3ccco3)c2)cc1`, the viability in [1] was 91%; in assay [3], 91% (inactive); in [4], 85.8% (inactive); in assay [5], 81.9% (inactive); in assay [6] (setting [15]), 91.5%; in assay [6] (setting [16]), 81.9%. For the same molecule, the Her2 level in [2] was 106% (inactive). Further, the differential viability (reversal) in assay [6] (H69AR cells + 2 uM doxorubicin) is -9.55% (inactive). Further, the inhibition (usually the relative decrease from the control value, in per cent) in assay [7] is 4% (inactive); in assay [8], -2.38% (inactive).

On to `O=C(NCc1ccc2c(c1)OCO2)c1ccc(NS(=O)(=O)c2ccc3c(c2)OCCO3)cc1`, for which the viability in [1] is 102%; in assay [3] it was 102% (inactive); in [4], 85.2% (inactive); in [5], 106% (inactive); in assay [6] (setting [15]), 90.9%; in assay [6] (setting [16]), 106%. Further, the Her2 level in [2] is 84.5% (inactive). Further, in [6] (H69AR cells + 2 uM doxorubicin), the differential viability (reversal) is 15.4% (inactive). In addition, the inhibition is -8.11% (inactive) in assay [7] and -3.65% (inactive) in assay [8].

Consider `CCOC(=O)Cn1nnnc1CN(Cc1ccc(OC)cc1)Cc1cc2cc(C)cc(C)c2[nH]c1=O`, for which the viability in assay [1] is 95%; in assay [3], 95% (inactive); in assay [4] it was 87.3% (inactive); in assay [5], 89.4% (inactive); in assay [6] (setting [15]), 74.2%; in assay [6] (setting [16]) it was 89.4%. In addition, the Her2 level in [2] was 105% (inactive). The differential viability (reversal) in assay [6] (H69AR cells + 2 uM doxorubicin) is 15.2% (inactive). In addition, the inhibition in assay [7] was -1.32% (inactive); in assay [8] it was -0.55% (inactive).

As to `Brc1ccc2[nH]ncc2c1`, the viability in assay [1] was 101%; in assay [3], 101% (inactive); in [4] it was 110% (inactive); in assay [5], 91.6% (inactive); in [6] (setting [15]), 91.5%; in [6] (setting [16]), 91.6%. Also, the Her2 level in assay [2] was 78% (inactive). Further, the differential viability (reversal) in [6] (H69AR cells + 2 uM doxorubicin) was 0.11% (inactive). Also, the values for the inhibition in assay [7] and in [8] were -2.5% (inactive) and 1.43% (inactive), respectively.

In the case of `Cc1nc(C)c(C(=O)Nc2ccc(Oc3ccccc3)cc2)o1`, the viability was 94.5% in [1]; 94.5% (inactive) in assay [3]; 66.4% (inactive) in assay [4]; 103% (inactive) in assay [5]; 79.4% in [6] (setting [15]); 103% in assay [6] (setting [16]). In addition, the Her2 level in [2] was 82% (inactive). Further, the differential viability (reversal) in [6] (H69AR cells + 2 uM doxorubicin) was 23.8% (inactive). In addition, the inhibition in [7] is -6.35% (inactive); in assay [8], -6.5% (inactive).

On to `Clc1cccc(-c2nn3c(Cn4cnc5ccccc54)nnc3s2)c1`, for which the viability is 94.5% in assay [1]; 94.5% (inactive) in assay [3]; 76.9% (inactive) in assay [4]; 94.9% (inactive) in assay [5]; 96.6% in assay [6] (setting [15]); 94.9% in [6] (setting [16]). Moreover, the Her2 level in assay [2] was 82.5% (inactive). Also, the differential viability (reversal) in assay [6] (H69AR cells + 2 uM doxorubicin) is -1.69% (inactive). Moreover, the inhibition was 0.92% (inactive) in [7] and 5.9% (inactive) in assay [8].

Regarding `COc1cccc(CN=CC2=C(O)CC(C)(C)CC2=O)c1OC`, the viability in [1] is 106%; in assay [3], 106% (inactive); in [4] it was 101% (inactive); in [5], 100% (inactive); in assay [6] (setting [15]) it was 101%; in assay [6] (setting [16]) it was 100%. Also, in [2], the Her2 level was 114% (inactive). Moreover, in assay [6] (H69AR cells + 2 uM doxorubicin), the differential viability (reversal) is -0.91% (inactive). The inhibition in assay [7] was -1.69% (inactive); in [8] it was -7.54% (inactive).

Consider `O=C(CC(CC(=O)c1ccccc1)C(=O)O)c1ccccc1`, for which the viability in assay [1] is 89%; in assay [3], 89% (inactive); in assay [4] it was 107% (inactive); in assay [5], 102% (inactive); in assay [6] (setting [15]) it was 96.5%; in [6] (setting [16]), 102%. The Her2 level in assay [2] was 101% (inactive). Further, the differential viability (reversal) in [6] (H69AR cells + 2 uM doxorubicin) was 5.54% (inactive). For the same molecule, the inhibition in assay [7] was 3.6% (inactive); in [8], -6.77% (inactive).

`Cc1cccc(-n2c(=O)cc(N3CCN(c4ccc(F)cc4)CC3)[nH]c2=O)c1`: the viability in assay [1] is 85.5%; in assay [3], 85.5% (inactive); in [4], 66.5% (inactive); in assay [5], 71.9% (inactive); in assay [6] (setting [15]), 71.8%; in assay [6] (setting [16]), 71.9%. The figures for the viability in assay [12] and in assay [13] were 79.3% (inactive) and 66.1% (inactive), respectively. Moreover, in [2], the Her2 level is 110% (inactive). Moreover, in assay [6] (H69AR cells + 2 uM doxorubicin), the differential viability (reversal) is 0.095% (inactive). Further, the inhibition in assay [7] is -2.13% (inactive); in assay [8] it was -2.33% (inactive); in assay [14], 4.09% (inactive). Further, the values for the growth inhibition in [9] and in [10] were -12.5% (inactive) and -8.2% (inactive), respectively. Also, the viability increase in [11] is -5.2% (inactive).

For `O=C(NCC(c1cccnc1)N1CCN(c2ccc(F)cc2)CC1)OCc1ccccc1` (configuration not stated), the viability in assay [1] is 101%; in assay [3], 101% (inactive); in [4], 85% (inactive); in [5], 91.8% (inactive); in assay [6] (setting [15]) it was 95%; in assay [6] (setting [16]) it was 91.8%. In assay [2], the Her2 level was 66% (inactive). The differential viability (reversal) in assay [6] (H69AR cells + 2 uM doxorubicin) is -3.13% (inactive). The values for the inhibition in assay [7] and in assay [8] were -2.57% (inactive) and 32.9% (active), respectively.

In the case of `CCOc1ccccc1N1C(=O)c2ccc(C(=O)Nc3cccnc3)cc2C1=O`, the viability in assay [1] was 94.5%; in assay [3] it was 94.5% (inactive); in assay [4], 88.2% (inactive); in [5], 102% (inactive); in [6] (setting [15]), 100%; in assay [6] (setting [16]), 102%. In addition, the viability in [12] is 107% (inactive); in assay [13], 98.7% (inactive). Further, the Her2 level in assay [2] was 94% (inactive). In addition, the differential viability (reversal) in [6] (H69AR cells + 2 uM doxorubicin) was 2.08% (inactive). The inhibition was -1.6% (inactive) in assay [7], -2.13% (inactive) in [8] and 3.15% (inactive) in assay [14]. For the same molecule, the growth inhibition was -15.8% (inactive) in assay [9] and -21.7% (inactive) in assay [10]. Moreover, the viability increase in assay [11] is 0.54% (inactive).
